A selection: hits, their analogues and other compounds. The true share with any hit is near 2.2%.
aSyn UTR inh: MLPCN primary screen, SNCA 5' untranslated region. alpha-synuclein 5'UTR reporter, inhibitor activity. inhibition, % (tested at 7.5 µM). hit rate 0.82% among 300,000. AID 1813, 2009; in the data active = inhibition above about 60%;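 note: H4 neuroglioblastoma cells stably carrying SNCA 5'UTR luciferase fusion; 0% = DMSO wells and 100% = positive control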
BaF3 tox: parental Ba/F3 cell viability inhibition, counter-screen for JAK2V617F inhibitor project, murine pro-B, CellTiter-Glo luminescence; CellTiter-Glo ATP luminescence; inhibition, % at 5.6 µM; hit rate 1.1% among 220,000; AID 1486, 2009;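 active = inhibition above a per-campaign cutoff, the mean inhibition of all tested compounds plus 3 SD, cut at about 27% in these data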;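 note: 0% = DMSO wells and 100% = JAK Inhibitor I control wells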
APP transl inh: inhibitors of APP translation via 5'UTR reporter, primary screen, APP 5'UTR luciferase, SH-SY5Y cells. SH-SY5Y APP 5'UTR-luciferase reporter, luminescence. inhibition, % at 2 µM. hit rate 0.82% among 190,000. AID 1285, 2008;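 active = inhibition above a set limit, derived from the sample mean plus 3 SD, cut at about 45% in these data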
Ba/F3 V617F tox: reduced viability of JAK2V617F-dependent Ba/F3 cells, primary screen, JAK2V617F inhibitor project, cell-based, Ba/F3 EpoR-JAK2V617F, luminescence. inhibition, % at 5.6 µM. ATP luminescence. hit rate 1.1% among 220,000;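 active = inhibition above the campaign mean plus 3 SD over all tested compounds, cut at about 24% in these data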;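 note: cytokine-independent growth of Ba/F3 cells driven by EpoR plus mutant JAK2; 0% = DMSO-treated cells and 100% = JAK inhibitor I control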
KLF5 inh: KLF5 expression inhibitors, primary screen, DLD-1 cells, luminescence. DLD-1 KLF5 promoter-luciferase reporter. hit rate 0.23% among 290,000. inhibition, % at 5 µM. AID 1700, 2009;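 active = inhibition above a per-plate limit of that plate's mean compound inhibition plus 3 SD, cut at about 60% in these data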;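 note: 0% = DMSO wells and 100% = LY294002 at 200 µM; higher means less KLF5 promoter-driven luciferase light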
IEC-6 tox: cytotoxicity in IEC-6 intestinal epithelial cells, primary screen, cytotoxicity control for KLF5 inhibitor project, cell-based, luminescence | IEC-6 cytotoxicity, luminescence viability | inhibition, % at 5 µM | hit rate 0.78% among 290,000 | AID 1825, 2009; in the data active = inhibition above about 22%;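 note: 0% = plate median of test compound wells and 100% = cytotoxic reference compound wells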
An asterisk follows results filed as active; ? = inconclusive; . = not tested or not shown.

SMILES	aSyn UTR inh	BaF3 tox	APP transl inh	Ba/F3 V617F tox	KLF5 inh	IEC-6 tox
CCN(CC)c1ccc(NC(=O)CCCCC(=O)Nc2ccc(N(CC)CC)cc2)cc1	62.8*	.	.	.	.	.
CN(C(=O)c1coc(=O)c2ccccc12)c1ccccc1Cl	-3.8	0.4	6.9	0.0	3.2	6.1
O=C(NCCc1ccccc1)c1cccnc1	-99.0	6.2	-9.0	-1.2	-83.3	-0.6
O=C(COc1ccccc1-c1ccccc1)N/N=C/c1ccc2ccccc2c1	-59.2	4.1	96.3*	-1.2	-11.3	-1.6
CCCCN=C(Nc1ccc(Cl)cc1)c1cccnc1	0.2	7.8	-17.2	-1.6	-11.4	-0.3
CCCN(Cc1ccccc1)C(=S)Nc1cccc(C(F)(F)F)c1	-1.2	33.2*	4.0	34.2*	-11.5	-0.7
Cc1noc(C)c1S(=O)(=O)N1CCC(C(=O)Nc2ccccn2)CC1	10.0	39.6*	10.7	1.9	-16.4	2.2
CC(=O)c1cccc(NC(=O)CN2C(=O)COc3ccc(S(=O)(=O)N4CCOCC4)cc32)c1	73.0*	.	.	.	-1.3	3.2
Cc1cc(-c2ccc(C)c(S(=O)(=O)NCc3ccc(OC(C)C)cc3)c2)on1	-7.3	.	.	.	-2.3	-11.5
CC(=O)c1sc(Nc2nc(C)cc(C)n2)nc1C	-28.5	2.2	82.7*	-2.2	-13.3	4.2
O=C(NC1CCCC1)c1cc(COc2ccc3ncccc3c2)on1	9.3	43.5*	.	36.5*	-32.7	3.4
Cc1c(Cl)cccc1NC(=O)Cn1c(-c2ccc(F)cc2)noc1=O	-25.9	11.9	5.7	-0.9	-21.8	-4.7
COc1cc(-c2cc(C(=O)N3CCN(c4ccccn4)CC3)c3ccccc3n2)cc(OC)c1OC	-7.3	4.3	1.9	3.4	2.2	32.7*
Cc1ccc(S(=O)(=O)Nc2cccc3ncccc23)cc1	21.2	1.7	.	0.7	-42.7	1.7
Cc1c(C(=O)N2CCCCC2C)sc2nc3n(c(=O)c12)CCC3 (configuration not stated)	0.9	.	.	.	6.6	-10.2
Cc1cc(-c2ccccc2)cc(-c2ccccc2)[n+]1C	.	68.4*	-3.5	72.9*	-6.0	3.6
O=C(c1ccc2ccccc2c1)N1CCN(Cc2ccccc2)CC1	-85.4	.	.	.	-51.5	-1.0
COc1ccc(/C=C2\SC(=S)N(CCCC(=O)N3CCCCC3CCO)C2=O)cc1 (configuration not stated)	67.9*	.	.	.	-2.5	-3.3
COc1ccc(/C=C2\SC(=S)N(CCCC(=O)NNC(=O)c3ccccc3O)C2=O)cc1	74.8*	3.4	65.0*	-3.1	-28.4	1.6
Cc1ccc(S(=O)(=O)NCc2ccncc2)cc1C	-2.9	75.1*	-3.2	48.0*	-18.2	11.1
Cc1ccc(C(=O)NCCc2ccccc2)cc1	71.1*	.	.	.	57.5	-10.5
O=C(Nc1cccc(C(F)(F)F)c1)Oc1ccc(Cl)c2cccnc12	75.1*	1.7	.	-4.8	-6.8	-3.0
Cc1ccccc1C(=O)N1CCN(c2ccc(NC(=O)c3ccc4c(c3)OCO4)cc2)CC1	?	67.4*	10.7	66.7*	56.4	36.0*
CCOC(=O)C1=C(Cc2ccc(OC)cc2)C(=O)c2ccccc2C1=O	.	0.0	72.3*	1.0	14.5	1.7
O=S(=O)(c1ccccc1)c1cnc2ccccc2c1	-5.1	.	.	.	.	.
SMILES	aSyn UTR inh	BaF3 tox	APP transl inh	Ba/F3 V617F tox	KLF5 inh	IEC-6 tox
COc1ccccc1C(=O)N=Nc1c(O)[nH]c2ccc([N+](=O)[O-])cc12	.	4.2	14.4	60.4*	-28.4	-2.7
Cc1ccc(S(=O)(=O)Nc2ccc(Br)cc2/C=N/n2cnnc2)cc1	21.7	7.7	-12.9	4.6	27.1	4.9
Nc1ccn(Cc2cccc(F)c2)n1	6.5	1.0	-0.3	-0.4	-27.7	2.6
O=c1c2ccccc2nnn1COc1ccc(Cl)cc1Br	-153.8	1.5	-80.3	0.3	-31.8	0.0
CCCCOc1ccc(C(=O)C(CN2CCOCC2)c2ccccc2)cc1 (configuration not stated)	-133.7	3.8	5.3	11.7	-11.5	0.6
O=C(c1ccccc1)c1coc2c1C(=O)c1ccccc1C2=O	-80.5	4.5	-36.9	1.5	-17.0	-0.8
Fc1cccc(/C=N/Nc2nncc3ccccc23)c1	-12.8	.	.	.	-36.9	19.2
O=C(NCCCCNC(=O)c1c(F)c(F)c(F)c(F)c1F)c1c(F)c(F)c(F)c(F)c1F	-11.3	1.4	0.5	-1.8	-9.0	1.4
COc1ccc(CNC(=O)[C@H](C)N2C(=O)N3CCc4c([nH]c5ccccc45)[C@@]3(C)C2=O)cc1OC	14.6	.	.	.	6.9	-0.5
Cc1c(CC(=O)NCCC(=O)O)c(=O)oc2cc3oc4c(c3cc12)CCCC4	8.4	.	.	.	-21.1	0.5
C=CCn1c(C(CC(C)C)CC(C)O)n[nH]c1=S (configuration not stated)	15.3	0.5	6.5	-3.4	-2.1	-2.0
COc1ccc(/C=C2\Cc3ccccc3C2=O)cc1OC	-39.2	-3.2	.	2.1	-7.1	7.0
Cc1cccc(N(Cc2ccccc2)C(=O)Cc2ccc(S(=O)(=O)N3CCOCC3)s2)c1	4.3	.	.	.	.	.
CCc1ccc(/C=C2\SC(=S)N(CCCC(=O)Nc3ccc(C(=O)O)cc3)C2=O)cc1	108.6*	.	.	.	28.7	10.1
Cc1cc(N/N=C/c2ccc(O)c(C)c2O)nc(-c2ccccc2O)n1	86.7*	6.6	43.2	1.3	-30.2	10.5
CCC(=O)Nc1nc2ccccc2n1Cc1ccccc1Cl	72.3*	0.9	.	-2.7	-16.6	19.5
Cn1nc(CC(=O)Nc2ccc(N3CCN(C(=O)OC(C)(C)C)CC3)cc2)c2ccccc2c1=O	77.4*	60.2*	9.6	49.6*	10.7	11.4
CCOC(=O)C1CCCN(Cc2cc(=O)oc3cc(C)ccc23)C1 (configuration not stated)	-75.5	3.8	-25.3	-0.4	-13.2	-10.4
N#Cc1ccc(-c2nc3cc(Cl)ccc3c(=O)n2O)cc1	-1.2	.	.	.	-12.9	-0.3
O=C(CCCN1C(=O)/C(=C/c2ccccc2Cl)SC1=S)NNC(=O)c1ccc(Cl)cc1Cl	71.3*	-0.3	.	4.8	14.7	-0.6
CC(=O)O[C@H](CC(=O)O)C[N+](C)(C)C	7.0	.	.	.	.	.
O=C(OCC1OC2C(Oc3nc(=O)ccn32)C1O)c1ccccc1 (configuration not stated)	-2.3	1.2	-9.9	-0.2	-3.8	3.1

Compound activity from PubChem BioAssay.
